tim10-1 inh: growth inhibitors of tim10-1 mutant yeast, primary screen, luminescence, uHTS; S. cerevisiae tim10-1 ts strain growth, BacTiter-Glo, 24 h; inhibition, % at 20 µM; actives 2.2% (n = 330,000); AID 463190, 2010;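 active = inhibition of at least 40%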;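 note: mutant grown at 25 °C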
CR mimetic SO: reduction of superoxide in aged yeast, primary screen, HTS | S. cerevisiae aged cells, superoxide DHE fluorescence; stronger effect = lower value | superoxide response (% of plate mean), % at 10 µM | actives 0.18% (n = 330,000);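 active = superoxide response under a set limit, about three screen SD below normal, cut at about 65% in these data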;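 note: yeast aged for seven days with compound at 30 °C before DHE staining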
tim23-1 inh: growth inhibitors of tim23-1 mutant yeast, primary screen, luminescence, uHTS | inhibition, % at 20 µM | actives 1.3% (n = 330,000) | S. cerevisiae tim23-1 growth, BacTiter-Glo luminescence, 24 h;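 active = growth inhibition of the mutant yeast at or above 50%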;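 note: temperature-sensitive mutant grown at 25 °C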
TIM10 inh: growth inhibitors of isogenic TIM10 control yeast, primary screen, counter-screen for tim10-1 yeast inhibitor project, luminescence, uHTS; S. cerevisiae TIM10 strain growth, BacTiter-Glo luminescence, 24 h; inhibition, % at 10 µM; actives 1.4% (n = 330,000); AID 463195, 2010;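 active = inhibition of 40% or more at the single tested concentration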;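 note: wild-type TIM10 isogenic control strain grown at permissive 25 °C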
NALP3 yeast inh: NALP3 inflammasome inhibitors in reconstituted yeast, primary screen, luminescence, uHTS. Yeast reconstituted NLRP3/ASC/caspase-1, beta-gal luminescence, 24 h. inhibition, % at 10 µM. actives 0.39% (n = 330,000). AID 2825, 2010;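 active = inhibition of 50% or more; inactive = inhibition below 50%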
tim10-1 conf: growth inhibitors of tim10-1 mutant yeast, confirmation, single concentration, luminescence, S. cerevisiae; shares compounds with tim10-1 inh; S. cerevisiae tim10-1 ts strain growth, BacTiter-Glo, 24 h; inhibition, % at 20 µM; actives 56% (n = 7,400); AID 463213, 2010;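 active = inhibition of yeast growth at or above a set limit in either of two repeat tests at 20 µM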;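 note: tim10-1 mutant grown at permissive 25 °C to find synthetic lethal compounds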
tim10 confirm: growth inhibitors of wild-type TIM10 yeast, confirmation, counter-screen for tim10-1 synthetic lethality project, single concentration, luminescence, S. cerevisiae | shares compounds with TIM10 inh | S. cerevisiae tim10 strain growth, BacTiter-Glo luminescence, 24 h | inhibition, % at 10 µM | actives 63% (n = 4,600) | AID 463215, 2010;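 active = inhibition of yeast growth at or above a set limit in either of two replicates at 10 µM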; note: this counterscreen used the strain with wild-type TIM10
tim23-1 conf: tim23-1 mutant yeast growth inhibitors, confirmation, luminescence, single concentration; shares compounds with tim23-1 inh; S. cerevisiae tim23-1 growth, BacTiter-Glo luminescence, 24 h; inhibition, % at 20 µM; actives 83% (n = 4,400);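 active = inhibition above about 39% in either of two replicate wells at 20 µM, limit read from the data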;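 note: temperature-sensitive tim23-1 mutant grown at 25 °C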
Numbers stand for hits; . = inactive; / = no result given. In the library only some 3.8% were active in any assay of this set; here they are far more common.

SMILES	tim10-1 inh	CR mimetic SO	tim23-1 inh	TIM10 inh	NALP3 yeast inh	tim10-1 conf	tim23-1 conf	others
CC(C)c1nc2sc3ccccc3c(=O)c2c(=O)n1Cc1ccccc1	.	.	.	.	.	/	/
CC(=O)Oc1ccc(-c2cccc(C(=O)OCC(=O)N(C)c3ccccc3)c2)cc1	46	.	50	.	.	34	.
CC1CCCC(C)N1CCCNC(=O)Cn1c(=O)c2cccn2c2cccnc21 (configuration not stated)	.	.	.	.	.	/	/
COC(=O)CCNCCSc1nnc(-c2ccco2)n1Cc1ccccc1	.	.	.	.	.	/	/
CCN(C[C@H]1N[C@@](C)(C(=O)OC)[C@H]2C(=O)N(C)C(=O)[C@@H]12)C(=O)Nc1ccc(C)cc1	.	.	.	.	.	/	/
CCOc1ccc(C(=O)N2CCC3(CC2)NCCc2[nH]cnc23)cc1	.	.	.	.	.	/	/
COc1ccc(/C=C/C(=O)c2cc(F)ccc2OC(=O)c2ccc(OC)c(OC)c2)cc1OC	50	.	52	54	.	46	56	tim10 confirm=.
CC12CCC(C(=O)N(CSC(=S)N/N=C\c3ccccc3Cl)C1=O)C2(C)C (configuration not stated)	41	.	59	57	.	.	41	tim10 confirm=.
O=c1oc(-c2ccco2)nc2c1cnn2-c1ccccc1	48.5	.	63.9	.	.	34.8	66.7
NC(=O)C1CCN(C(=O)c2ccc(NC3=NC4CS(=O)(=O)CC4S3)cc2)CC1 (configuration not stated)	.	.	.	.	.	/	/
Cc1c(C(=O)OCC(=O)N(C)c2ccccc2)oc2ccccc12	49	.	56	.	.	44	60
CCSc1nc2ccccc2n1C(=O)/C=C/c1ccc(OC)c(OC)c1	57.8	.	50.8	.	.	44.3	54.4
COc1cc(Nc2ccccn2)cc(C(=O)Nc2cccc(C(F)(F)F)c2)c1	49.3	.	51.0	.	.	36.1	64.8
Nc1nnc(SC2CC(=O)N(c3ccccc3)C2=O)s1 (configuration not stated)	66.2	.	59.5	.	.	53.5	58.1
Cc1cc(C)c2sc(NC(=O)C3=COCCO3)nc2c1	45	.	53	43	.	35	40	tim10 confirm=.
C=CC[n+]1c(-c2ccc(Cl)cc2Cl)csc1Nc1c(C)n(C)n(-c2ccccc2)c1=O	49	.	52	.	.	38	49
O=S(=O)(c1ccc2nc(-c3ccccc3)[nH]c2c1)N1CCN(c2cccc(Cl)c2)CC1	.	.	.	.	.	/	/
COc1ccc(/C=C/c2c(-c3ccc(OC)cc3)oc(=O)c3cc(OC)c(OC)cc23)cc1	.	.	.	.	.	/	/
Clc1ccc(/C(Cc2nc3ccccc3[nH]2)=N\Nc2ccccc2)cc1	46.2	.	52.9	55.9	.	.	45.2	tim10 confirm=56.0
Cc1ccc(-c2ccnc3c(Br)c(C)nn23)cc1	41	.	58	.	.	.	39
Clc1ncnc2scc(-c3ccc(Br)cc3)c12	.	.	50.1	.	.	.	51.8
Cn1c(N)c(C(=O)CSc2ncn[nH]2)c(=O)n(C)c1=O	.	.	.	.	.	/	/
O=C(c1ccc(SCc2cccc(Br)c2)c([N+](=O)[O-])c1)N1CCN(c2ccccn2)CC1	.	.	.	.	.	/	/
COc1ccc(/C=C/C(=O)ONC2=NCCCCC2)cc1OC	67.6	.	58.4	49.0	.	68.6	.	tim10 confirm=37.0
CCOC(=O)C1(Cc2ccccc2C)CCCN(S(=O)(=O)CC)C1 (configuration not stated)	.	.	.	.	.	/	/
SMILES	tim10-1 inh	CR mimetic SO	tim23-1 inh	TIM10 inh	NALP3 yeast inh	tim10-1 conf	tim23-1 conf	others
Cc1cc(C)nc(SCCC(=O)Nc2ccc(F)cc2)n1	.	.	.	.	.	/	/
Cc1ccc(OCC(=O)N/N=C/c2ccco2)cc1	.	.	.	.	.	/	/
O=C(CSc1ccc(Cl)cc1)N/N=C/c1ccc([N+](=O)[O-])o1	62	.	55	.	.	37	57
O=C(CC1NC(=O)NC1=O)Nc1ccc(Cl)cc1 (configuration not stated)	.	.	.	.	.	/	/
Clc1cccc(Cl)c1Cn1cnc2c(N3CCCCCC3)ncnc21	44	.	50	41	.	.	47	tim10 confirm=28
O=C(COC(=O)c1cccc(Br)c1)NCCC1=CCCCC1	.	.	.	.	.	/	/
COC(=O)[C@H](Cc1ccccc1)NC(=O)NCCc1ccccc1F	.	.	.	.	.	/	/
Cc1cc(N2CCCCC2)n2nc(C)c(-c3ccccc3)c2n1	43	.	50	.	.	33	47
COc1ccc(CCNC(=O)COC(=O)c2cc(S(=O)(=O)NCc3ccccc3)ccc2O)cc1OC	.	.	.	.	.	/	/
Cc1ccc(CN(C(=O)COc2ccc(Br)cc2)C2CCS(=O)(=O)C2)o1 (configuration not stated)	.	.	.	.	.	/	/
COc1ccc(/C=C\C(=O)c2c(O)ccc3c(C)cc(=O)oc23)cc1	52	.	53	.	.	36	51
FC(F)(F)c1ccccc1-c1nc(-c2ccncc2)no1	.	.	.	.	.	/	/
CNC(=S)N/N=C/c1cn(Cc2c(F)cccc2Cl)c2ccccc12	47.1	.	51.1	57.1	.	37.0	40.0	tim10 confirm=.
O=C(CC1C(=O)NC2CCCCC2N1C(=O)c1ccc(F)cc1)Nc1ccccc1 (configuration not stated)	.	.	.	.	.	/	/
Cc1cccc(C)c1NC(=O)NC1(C(=O)N2CCCCC2)CCCCC1	.	.	.	.	.	/	/
Cc1ccc(OCC(=O)N/N=C/c2ccc([N+](=O)[O-])o2)cc1	44	.	51	47	.	47	.	tim10 confirm=50
O=[N+]([O-])c1ccc(/C=C2\CCC(C3=CCCC3)=C2N2CCOCC2)cc1	52	.	53	.	.	61	52
CCOC(=O)c1ccccc1NC1CC(=O)N(c2ccccc2C)C1=O (configuration not stated)	.	.	.	.	.	/	/
S=c1[nH]nc(-c2ccncc2)n1/N=C/C(Cl)=C\c1ccccc1	56	.	58	67	.	50	48	tim10 confirm=58
c1ccc(Cn2c(SCc3nc4ccccc4s3)nnc2-c2ccco2)cc1	.	.	.	.	.	/	/
CC(C)(C)C(=O)/C(=C/c1ccc(Cl)cc1)n1cncn1	51	.	52	.	.	35	.
N/C(=N\OC(=O)c1ccco1)c1ccc(Br)cc1	58	.	62	56	.	54	76	tim10 confirm=51
